Source: PubChem BioAssay AID1259417 (TB Discovery Research, Infectious Disease Research Institute, 2018)
The whole screen tested about 1,100 compounds, of which about 760 (69%) were called active. No rule for the calls is given here. So high a share suggests a set chosen from earlier hits. Some of the results follow.

Test: M. tuberculosis growth inhibition, HTS (AID 1259417);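 also: bacteria grown with compound for 5 days at 37 °C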
Details: stronger effect = higher value, concentration not given here
[1] = M. tuberculosis DsRed fluorescence growth inhibition
[2] = M. tuberculosis growth inhibition

SMILES | inhibition [1] | inhibition [2] [%]
COc1ccc(Cc2nnc(SCC(=O)Nc3ccc(C(C)C)cc3)o2)cc1 | 6.85% (inactive) | 9.66
O=C(CC12CC3CC(CC(C3)C1)C2)Nc1ccc(Br)cc1 | 50.7% (active) | 17.6
O=c1cnnc(NN=Cc2cc(Br)ccc2O)[nH]1 | 100% (active) | 98.8
CCCCOc1ccc(C(=O)Nc2nnc(-c3ccco3)o2)cc1 | 44.2% (active) | 26
C=CCn1c(-c2cccs2)nc2ccccc21 | 97.1% (active) | 100
CC(=NNc1nc(C)c(C)s1)c1ccc(Br)cc1 | 96.2% (active) | 89.4
O=C1c2cccc3cccc(c23)C(=O)N1c1ccc2[nH]c(=O)[nH]c2c1 | 36.4% (active) | 63.9
O=C(C=Cc1cccc(C(F)(F)F)c1)Nc1cccc(C(F)(F)F)c1 | 25.5% (inactive) | 6.54
O=C(Oc1cccc2cccnc12)C(Cc1ccccc1)N1C(=O)C2C3CCC(C3)C2C1=O (configuration not stated) | 99.8% (active) | 101
c1ccc(CCN(Cc2ccccc2)C2CCN(Cc3c[nH]c4ccccc34)CC2)cc1 | 2.96% (inactive) | -21.5
COc1cc(OC)c(-c2nn3c(C4CCCCC4)nnc3s2)cc1OC | 3% (inactive) | 4.48
COC(=O)COc1ccc(CSCC(=O)Nc2ccc3ccccc3c2)cc1 | 33.1% (active) | 58.5
O=c1cc(-c2c(F)c(F)c(F)c(F)c2F)oc2ccccc12 | 99.2% (active) | 96.4
COc1ccc(CNC(=O)c2c(C)nc3ccccn23)cc1 | 99.4% (active) | 100
Cc1cc(C)c2[nH]c3ccccc3c2n1 | 100% (active) | 101
Cc1ccc(-c2nnc(N3CCN(C(=O)c4ccco4)CC3)c3ccccc23)cc1 | 3.3% (inactive) | -1.04
COc1ccc(C2CC(c3c(-c4ccccc4)c4cc(Br)ccc4[nH]c3=O)=NN2C(=O)c2ccccc2)cc1 (configuration not stated) | 9.47% (inactive) | 8.15
Cc1ccc(C(=O)N2CCN(c3ccc(NC(=O)COc4c(C)cc(C)cc4Br)cc3)CC2)cc1 | -0.254% (inactive) | -20.4
CCOC(=O)c1ccc(NC(=O)C=Cc2ccc([N+](=O)[O-])s2)cc1 | 52.9% (active) | 80.2
COc1cc(Br)cc2cc(C(=O)Nc3cccc(C(F)(F)F)c3)c(=O)oc12 | 10.9% (inactive) | 29.4
N#Cc1ccc(-c2ccc(OCC(=O)Nc3cccnc3)cc2)cc1 | 43% (active) | 88.1
CC(C)(C)c1ccc(Cn2cnc([N+](=O)[O-])n2)cc1 | 98.3% (active) | 96.6
COc1ccccc1N1C(=O)c2cccc3cc([N+](=O)[O-])cc(c23)C1=O | 89.8% (active) | 95.8
CCN1CCc2c(sc(NC(=O)c3ccccc3)c2-c2nc3ccccc3s2)C1 | 52.7% (active) | 77.8
COc1cccc(C=NNc2nc(=O)[nH]nc2C)c1O | 91.7% (active) | 94.9
CCOC(=O)COc1ccc2c(=O)c(Oc3cnn(-c4ccccc4)c3)c(C)oc2c1 | 79% (active) | 94.4

SMILES | inhibition [1] | inhibition [2] [%]
CC1Cc2cc(-c3nn(-c4ccccc4)cc3C=C3SC(=S)NC3=O)ccc2O1 (configuration not stated) | 27% (active) | 38.2
CCOC(=O)C1CCCN(c2ccc([N+](=O)[O-])c3nonc23)C1 (configuration not stated) | 29.3% (active) | 67.6
COc1ccccc1C1=Nc2cccc3cccc(c23)N1 | 45.9% (active) | 45.8
N#Cc1cc2c(ccc3ccccc32)oc1=O | 17.3% (active) | 55.9
Cc1sc2ncn(C(C)C(=O)OC3CCCCC3)c(=O)c2c1C (configuration not stated) | 6.18% (inactive) | 8.72
COC(=O)CN1C(c2cccc(Cl)c2)=Nc2ccc(Cl)cc2C1c1ccccc1 (configuration not stated) | 10.1% (active) | 40.7
CC(C)(C)c1cc(Cl)ccc1OCCCCn1ccnc1 | 99.7% (active) | 99.7
NC1CCN(c2c(F)cc3c(=O)c(C(=O)O)cn(C4CC4)c3c2Cl)C1 (configuration not stated) | 99.8% (active) | 100
N#Cc1c(SCC(N)=O)nsc1SCc1ccccc1Cl | 20.8% (active) | 61.7
CCOc1cc(C(=O)ON=C(N)Cc2ccc(Cl)cc2Cl)cc(OCC)c1OCC | 4.39% (inactive) | -6.22
C=CCc1cc(C)ccc1OCCCn1ccnc1 | 92.4% (active) | 97.1
O=C(CC(O)(C(F)(F)F)C(F)(F)F)Nc1ccc(Cl)c(Cl)c1 | 100% (active) | 101
O=C(CCNc1ccc(Cl)c(C(F)(F)F)c1)c1cccs1 | 10.9% (active) | 35.4
O=C(Nc1cccc(Cl)c1)c1cc(Br)ccc1Cl | 76.3% (active) | 46.1
COC(=O)c1cc(NC(=O)CC23CC4CC(CC(C4)C2)C3)cc(C(=O)OC)c1 | 11.6% (inactive) | -29
Cn1nc([N+](=O)[O-])nc1Sc1nnc(-c2cccnc2)o1 | 87.1% (active) | 91.2
O=C(OCn1nnc2ccccc2c1=O)c1ccco1 | 20.6% (active) | 47
CC(C)(C)c1ccc(C(=O)Nc2nccs2)cc1Br | 17.6% (inactive) | -5.32
COC(=O)COc1ccc2c(-c3ccc(OC)cc3)cc(=O)oc2c1 | 97.7% (active) | 98.3
O=C(CC12CC3CC(CC(C3)C1)C2)Nc1ccc2c(c1)OCCO2 | 40.1% (active) | 16.6
CCOC(=O)COc1ccc2c(=O)cc(-c3ccccc3)oc2c1 | 89.6% (active) | 95.3
CCc1ccc(OCC(=O)Nc2ccc(N3CCN(C(=O)c4cccs4)CC3)c(Cl)c2)cc1 | 0.597% (inactive) | -20.3
CCOC(=O)CNC(=O)CSc1nc(-c2cccc(C)c2)ns1 | 56.7% (active) | 71.3
CC(C)(C)c1cc(Cl)c(O)c(NC(=S)NC(=O)c2cccc3ccccc23)c1 | 80.4% (active) | 78.3
Cc1ccc(-c2nnc(NC(=O)c3ccc(Br)s3)o2)c(C)c1 | 83.8% (active) | 75.7
